According to PubChem BioAssay (Tox21):
Several values for one entry are separate records, joined by “and”; a condition that tells them apart may be missing. Equal values may be shown once. Inconclusive results are not listed. Entries that show only a call come without a potency. Some compounds were tested as several samples or in several runs, with calls that do not always agree. Activity calls are given as the source filed them. Unless noted, calls follow the shape of the dose curve; as a rule, active = well fitted curve in the direction sought with a large enough effect in the repeat runs; inconclusive = weak or mixed curves; inactive = no such curve, though single readings can be large; an effect the other way counts as inactive or inconclusive.

What was measured:
[1] = qHTS assay to identify small molecule antagonists of the constitutive androstane receptor (CAR) signaling pathway - cell viability counter screen (AID 1224837); also: series mostly up to about 92 µM; nearly all actives have a fitted effect of over 45% in size
How it was run: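 HepG2 cells stably expressing hCAR and a CYP2B6-2.2kb reporter were plated and pre-incubated 4 hr at 37 C/5% CO2, then given compounds at 15 concentrations plus 50 nM CITCO (final). After 23 hr, viability was read by CellTiter-Fluor fluorescence.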

[2] = target: Nuclear receptor subfamily 1 group I member 3 (Homo sapiens) (UniProt Q14994); test: qHTS assay to identify small molecule antagonists of the constitutive androstane receptor (CAR) signaling pathway (AID 1224838); also: nearly all actives have a fitted effect of over 40% in size
Chain of Nuclear receptor subfamily 1 group I member 3 (Homo sapiens) (Q14994 whole entry, looked up): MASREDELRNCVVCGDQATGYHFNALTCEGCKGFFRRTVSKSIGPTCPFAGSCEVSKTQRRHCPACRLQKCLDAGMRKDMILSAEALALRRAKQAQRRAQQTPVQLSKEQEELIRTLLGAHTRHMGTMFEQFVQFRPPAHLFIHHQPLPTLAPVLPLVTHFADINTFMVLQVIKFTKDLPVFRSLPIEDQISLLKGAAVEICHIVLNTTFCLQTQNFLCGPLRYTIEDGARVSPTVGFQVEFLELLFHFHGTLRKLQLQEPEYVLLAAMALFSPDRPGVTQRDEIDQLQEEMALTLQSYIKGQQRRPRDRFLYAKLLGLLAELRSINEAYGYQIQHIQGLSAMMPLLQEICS
How it was run: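 HepG2 cells stably co-transfected with hCAR and a CYP2B6-2.2kb luciferase reporter were seeded 4 h before compound addition at 15 concentrations. Cells were stimulated with 50 nM CITCO (final) for 24 h at 37 C; luciferase luminescence was then read.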

[3] = qHTS assay to identify small molecule antagonists of the estrogen related receptor signaling pathway with the pleiotropic PPARgamma coactivator (PGC) from Tox21 10K library - cell viability counter screen (AID 1224840; active = well fitted cell-killing curve with a large enough effect in the repeat runs, not every such curve was filed as active; also: nearly all actives have a fitted effect of over 40% in size)
How it was run: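 PGC/ERR cells were seeded at 2,000 cells/well and left 6 hours at 37 C/5% CO2 before pin-tool addition of compounds in DMSO. After 17.5 hours at 37 C, CellTiter-Fluor was added and fluorescence read 30 minutes later.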

[4] = qHTS assay to identify small molecule antagonists of the estrogen related receptor signaling pathway with the pleiotropic PPARgamma coactivator (PGC) from Tox21 10K library (AID 1224841; call rule not given here; also: actives are mostly falling curves and most rising ones were filed inactive; nearly all actives have a fitted effect of over 50% in size; also: potency is read from the fitted curve at half-maximal effect)
How it was run: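 PGC/ERR reporter cells were seeded at 2,000 cells/well and held 6 hours at 37 C/5% CO2 before pin-tool addition of compounds in DMSO. After 18 hours at 37 C, One-Glo was added and luminescence read after 30 minutes at room temperature.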

[5] = qHTS assay to identify small molecule agonists of the estrogen related receptor signaling pathway with the pleiotropic PPARgamma coactivator (PGC) from Tox21 10K library (AID 1224842); also: nearly all actives have a fitted effect of over 15% in size
How it was run: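 PGC/ERR reporter cells (NTP line) were seeded 2,000 per well, rested 6 h at 37 C/5% CO2, then pin-dosed with compounds in DMSO for 18 h at 37 C; luciferase read by One-Glo luminescence after 30 min at room temperature.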

[6] = qHTS assay to identify small molecule agonists of the hypoxia (HIF-1) signaling pathway - cell viability counter screen (AID 1224844; calls by dose curve; also: nearly all actives have a fitted effect of over 50% in size)
How it was run: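 HRE-bla ME-180 cells in medium with 0.5% dialyzed FBS were preincubated 5 hrs at 37C, exposed to compounds for 17 hrs, then viability was read as CellTiter-Glo luminescence after 30 min at room temperature, in the reporter wells.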

[7] = qHTS assay to identify small molecule agonists of H2AX (AID 1224845; active = well fitted activation curve with a large enough effect in the signal ratio in the repeat runs, not every such curve was filed as active; the % refers to the signal ratio)
How it was run: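 Wild-type CHO-K1 cells plated overnight, then exposed 3 hr at 37C to compounds at 15 concentrations (0.76% DMSO). Lysed, then HTRF anti-pH2AX(S139)-cryptate/anti-H2AX-d2 detection after 24 hr at room temperature; emissions 665 and 620 nm.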

[8] = qHTS assay to identify small molecule agonists of the hypoxia (HIF-1) signaling pathway (AID 1224846; active = well fitted activation curve with a large enough effect in the signal ratio in the repeat runs, not every such curve was filed as active; the % refers to the signal ratio)
How it was run: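 HRE-bla ME-180 cells (beta-lactamase reporter under hypoxia response element) were plated at 2,000 cells/well in medium with 0.5% dialyzed FBS, rested 5 hrs, then given compounds in DMSO for 17 hrs at 37C, 5% CO2. Reporter induction was read with CCF4-AM FRET substrate.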

[9] = target: Nuclear receptor subfamily 1 group I member 3 (Homo sapiens) (UniProt Q14994); test: qHTS assay to identify small molecule agonists of the constitutive androstane receptor (CAR) signaling pathway (AID 1224839); also: nearly all actives have a fitted effect of over 15% in size; also: potency is read from the fitted curve at half-maximal effect;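 as to activation: HepG2 cells stably carrying human CAR and a CYP2B6 luciferase reporter; series mostly up to about 92 µM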
How it was run: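 HepG2 cells stably co-transfected with hCAR and a CYP2B6-2.2kb luciferase reporter; compounds at 15 concentrations with 0.75 uM PK11195 present. After 24 hr at 37 C, luciferase read by ONE-Glo luminescence.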

[10] = target: Thyrotropin receptor (Homo sapiens) (UniProt P16473); test: qHTS assay to identify small molecule agonists of the thyroid stimulating hormone receptor (TSHR) signaling pathway (AID 1224843; calls by dose curve; also: nearly all actives have a fitted effect of over 45% in size)
Chain of Thyrotropin receptor (Homo sapiens) (P16473 whole entry, looked up): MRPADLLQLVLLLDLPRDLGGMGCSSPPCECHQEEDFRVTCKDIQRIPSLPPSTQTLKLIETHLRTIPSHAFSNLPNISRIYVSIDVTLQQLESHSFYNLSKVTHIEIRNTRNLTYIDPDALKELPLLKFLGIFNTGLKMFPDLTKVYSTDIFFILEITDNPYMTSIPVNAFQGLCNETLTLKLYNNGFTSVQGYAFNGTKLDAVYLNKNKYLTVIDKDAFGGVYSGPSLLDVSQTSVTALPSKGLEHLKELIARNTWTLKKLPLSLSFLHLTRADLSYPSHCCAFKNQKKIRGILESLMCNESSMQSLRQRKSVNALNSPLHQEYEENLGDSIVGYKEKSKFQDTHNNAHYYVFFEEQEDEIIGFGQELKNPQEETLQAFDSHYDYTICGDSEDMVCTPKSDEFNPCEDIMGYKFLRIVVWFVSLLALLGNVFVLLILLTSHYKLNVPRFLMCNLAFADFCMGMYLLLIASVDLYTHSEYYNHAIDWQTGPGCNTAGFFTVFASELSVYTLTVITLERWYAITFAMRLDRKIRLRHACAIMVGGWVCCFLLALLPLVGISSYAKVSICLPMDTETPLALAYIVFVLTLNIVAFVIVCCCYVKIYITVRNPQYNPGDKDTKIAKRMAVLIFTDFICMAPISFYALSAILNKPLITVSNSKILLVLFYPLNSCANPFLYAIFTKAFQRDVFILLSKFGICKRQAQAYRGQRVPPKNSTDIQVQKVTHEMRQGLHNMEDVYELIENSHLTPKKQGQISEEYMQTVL
How it was run: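 Cell line HEK293 with TSHR; density 800/well. Exposure 30 min RT. Readout HTRF cAMP (cAMP-d2/anti-cAMP-cryptate), 1 h RT before reading.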

Compound | Potency [1] | Potency [2] | Potency [3] | Potency [4] | outcome [5] | Potency [6] | Potency [7] | outcome [8] | Potency [9] | activity change, negative = cytotoxicity [6] | Potency [10]
CC(C)OC(=O)Nc1ccccc1 | inactive | inactive | inactive | inactive | inactive | inactive | inactive | inactive |  |  | 
Nc1ccc(Br)cc1 | inactive | inactive | inactive |  |  | inactive | inactive | inactive |  |  | 
C=C(C)CCl | inactive | inactive | inactive |  |  |  | inactive | inactive | inactive | -1.52% [at 6.97 µM] (inactive) | 
CC(C)NC(=O)N1CC(=O)N(c2cc(Cl)cc(Cl)c2)C1=O | inactive |  | inactive | 30.6 µM (active) and inactive | inactive | inactive | inactive | inactive | inactive |  | inactive
c1ccc2c(c1)Oc1ccccc1O2 | inactive |  | inactive |  |  | inactive | inactive | inactive | inactive |  | inactive
CC(C)C1(C)N=C(c2nc3ccccc3cc2C(=O)O)NC1=O (configuration not stated) | inactive |  | inactive | inactive | inactive | inactive | inactive | inactive | inactive |  | inactive
O=S(=O)(c1ccc(O)cc1)c1ccc(O)cc1 | inactive | inactive | inactive |  |  | inactive | inactive | inactive | inactive |  | 
CCCCCCCCCCCC#N | inactive | inactive | inactive |  |  | inactive | inactive | inactive | inactive |  | 
ClCCBr | inactive |  | inactive | inactive | inactive | inactive | inactive | inactive | inactive |  | 
O=C(NC(=O)c1c(F)cccc1F)Nc1cc(Cl)c(OC(F)(F)C(F)C(F)(F)F)cc1Cl (configuration not stated) | inactive |  | inactive | inactive | inactive | inactive | inactive | inactive | inactive |  | 
C#CC(C)(C)NC(=O)c1cc(Cl)cc(Cl)c1 | inactive |  | inactive |  |  | inactive | inactive | inactive | inactive |  | inactive
Clc1cccc(Cl)c1Cl | inactive |  | inactive | inactive | inactive | inactive | inactive | inactive | inactive |  | 
O=C(O)c1ccccn1 | inactive | inactive | inactive |  |  | inactive | inactive | inactive | inactive |  | 
O=[N+]([O-])c1ccc([As](=O)(O)O)cc1 | inactive | inactive | inactive |  |  | inactive | inactive | inactive | inactive |  | inactive
O=c1[nH]c2ccccc2c(=O)o1 | inactive |  | inactive |  |  | inactive | inactive | inactive | inactive |  | inactive
Clc1ccccc1Cl | inactive |  | inactive |  |  | inactive | inactive | inactive | inactive |  | inactive
Cc1ccccc1O | inactive | inactive | inactive |  |  | inactive | inactive | inactive | inactive |  | 

Compound | Potency [1] | Potency [2] | Potency [3] | Potency [4] | outcome [5] | Potency [6] | Potency [7] | outcome [8] | Potency [9] | activity change, negative = cytotoxicity [6] | Potency [10]
Clc1ccc(Cl)cc1 | inactive |  | inactive |  |  | inactive | inactive | inactive | inactive |  | inactive
Nc1ccc(Oc2ccc(N)cc2)cc1 | inactive |  | inactive | inactive | inactive | inactive | inactive | inactive | inactive |  | inactive
Cc1ccc([N+](=O)[O-])cc1C | inactive | inactive | inactive |  |  | inactive | inactive | inactive | inactive |  | 
CC(C)(Cl)Cl | inactive |  | inactive |  |  | inactive | inactive | inactive | inactive |  | inactive
CCOP(=S)(OCC)Oc1cnc2ccccc2n1 | inactive |  | inactive |  |  | inactive | inactive | inactive | inactive and 30.6 µM (active) |  | inactive
O=c1[nH]c(=O)[nH]c(=O)[nH]1 | inactive |  | inactive | inactive | inactive | inactive | inactive | inactive | inactive |  | inactive
c1ccc2c(c1)oc1ccccc12 | inactive |  | inactive |  |  | inactive | inactive | inactive | inactive |  | inactive
CN(C)CCO | inactive |  | inactive | inactive | inactive | inactive | inactive | inactive | inactive |  | 
CCN(CC)CCO | inactive | inactive | inactive |  |  | inactive | inactive | inactive | inactive |  | 
COC(=O)c1ccccc1C(=O)OC | inactive |  | inactive | 38.8 µM (active) and inactive | inactive | inactive | inactive | inactive | inactive |  | 
CCCCN(CC)C(=O)SCCC | inactive | inactive | inactive |  |  | inactive | inactive | inactive | inactive |  | 
CC(C)=C[C@@H]1[C@@H](C(=O)OCc2coc(Cc3ccccc3)c2)C1(C)C | inactive |  | inactive |  |  | inactive | inactive | inactive | 17.2 µM (active) and inactive |  | inactive
CCNc1nc(NC(C)C)nc(SC)n1 | inactive | inactive | inactive |  |  | inactive | inactive | inactive | 48.6 µM (active) |  | 
O=S(=O)(c1ccc(Cl)cc1)c1cc(Cl)c(Cl)cc1Cl | inactive | inactive | inactive |  |  | inactive | inactive | inactive | 30.6 µM (active) and 27.3 µM (active) |  | 
COCCl | inactive |  | inactive | inactive | inactive | inactive | inactive | inactive | inactive |  | inactive
O=C1CCCN1 | inactive |  | inactive |  |  | inactive | inactive | inactive | inactive |  | inactive
